Reference: ChEMBL document CHEMBL1201862, “PubChem BioAssay data set” (2004)
Out of some 400,000 compounds screened, about 2,100 (0.53%) were called active. Inconclusive results (about 14%) are left out. The rule behind the calls is not given here. This excerpt belongs to a sample that is enriched for actives.

The molecules below were run against Ataxin-2 (Homo sapiens) (UniProt Q99700) (assay: qHTS for Inhibitors of ATXN expression.).
Assay type: functional

Ataxin-2 (Homo sapiens), sequence (Q99700 whole entry): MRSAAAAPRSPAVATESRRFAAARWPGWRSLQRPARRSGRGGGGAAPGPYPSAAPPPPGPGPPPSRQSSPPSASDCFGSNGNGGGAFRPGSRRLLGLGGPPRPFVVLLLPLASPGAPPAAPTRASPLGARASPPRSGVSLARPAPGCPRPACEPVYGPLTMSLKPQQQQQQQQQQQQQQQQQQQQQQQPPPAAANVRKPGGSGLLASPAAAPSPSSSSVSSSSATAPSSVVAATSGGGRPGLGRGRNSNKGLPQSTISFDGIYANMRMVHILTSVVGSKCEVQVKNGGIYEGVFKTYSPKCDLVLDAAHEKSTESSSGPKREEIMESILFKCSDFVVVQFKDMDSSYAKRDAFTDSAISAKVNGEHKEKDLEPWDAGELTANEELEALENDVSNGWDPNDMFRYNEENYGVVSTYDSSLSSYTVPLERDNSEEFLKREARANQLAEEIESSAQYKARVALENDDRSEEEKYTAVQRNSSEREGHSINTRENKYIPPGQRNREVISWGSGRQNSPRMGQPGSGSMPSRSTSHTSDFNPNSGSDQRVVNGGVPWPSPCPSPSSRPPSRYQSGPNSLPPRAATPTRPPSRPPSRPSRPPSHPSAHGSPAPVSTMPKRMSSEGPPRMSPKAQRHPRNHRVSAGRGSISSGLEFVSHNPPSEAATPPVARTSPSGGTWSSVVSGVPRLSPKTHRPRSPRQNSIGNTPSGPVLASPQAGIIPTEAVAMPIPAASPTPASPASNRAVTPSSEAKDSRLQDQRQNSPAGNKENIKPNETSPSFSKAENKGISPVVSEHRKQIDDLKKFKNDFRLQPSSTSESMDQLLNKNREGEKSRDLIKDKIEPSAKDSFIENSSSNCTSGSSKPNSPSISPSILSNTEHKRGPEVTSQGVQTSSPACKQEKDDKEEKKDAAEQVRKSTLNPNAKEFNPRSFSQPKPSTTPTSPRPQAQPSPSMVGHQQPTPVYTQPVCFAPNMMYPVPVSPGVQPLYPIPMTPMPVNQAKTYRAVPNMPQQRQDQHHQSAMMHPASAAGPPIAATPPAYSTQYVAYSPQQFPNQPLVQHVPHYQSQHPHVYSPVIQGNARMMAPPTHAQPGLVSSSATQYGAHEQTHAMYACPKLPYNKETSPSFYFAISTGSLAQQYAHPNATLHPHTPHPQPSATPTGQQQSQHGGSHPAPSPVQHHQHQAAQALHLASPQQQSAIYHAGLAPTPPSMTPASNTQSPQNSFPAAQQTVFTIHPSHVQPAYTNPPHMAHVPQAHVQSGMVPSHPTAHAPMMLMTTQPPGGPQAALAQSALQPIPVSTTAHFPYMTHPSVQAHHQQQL

**Q.** With `O=C(c1cccc(F)c1)N1CCCC(C(=O)N2CCN(c3ccccc3)CC2)C1` (stereo not drawn) as the molecule, how does the Potency read?
**A.** Its Potency is “inactive”.

**Q.** Which Potency does the source give for `Cn1cc(CN2CCN(Cc3ccc4c(c3)OCO4)CC2)c(-c2ccccc2F)n1` here?
**A.** Its Potency is “inactive”.

**Q.** How did the Potency turn out when `COc1cccc(C(C(=O)NC(C)(C)C)N(C(=O)CCC(=O)Nc2cc(C)on2)c2ccc3c(c2)OCCO3)c1OC` (stereo not drawn) was run?
**A.** The Potency was “inactive”.

**Q.** For `CCc1nc(N2CCN(C(=O)CCl)CC2)c2c3c(sc2n1)CC(C)CC3` (stereo not drawn), which Potency is on record?
**A.** Its Potency is 35.5 µM (active).

**Q.** How did the Potency turn out when `CC(C)(C)OC(=O)N[C@@H](Cc1ccccc1)c1nnc(S(=O)(=O)Cc2cccc(F)c2)o1` was run?
**A.** Its Potency is 31.6 µM (active).

**Q.** Which Potency does the source give for `Cc1ccc(C(=O)Sc2cccccc2=O)cc1` here?
**A.** The Potency was 2.51 µM (active).

**Q.** For `CCS(=O)(=O)N1CCC(NC(=O)C(Cc2ccc(OC)c(OC)c2)NC(C)=O)CC1` (stereo not drawn), which Potency is on record?
**A.** Its Potency is “inactive”.

**Q.** For `O=C(CCCn1c2ccccc2c(=O)c2ccccc21)Nc1cccc(Cl)c1`, which Potency is on record?
**A.** The Potency was “inactive”.

**Q.** For `CCN(CC)c1ccc2c(Cl)cc(=O)oc2c1`, which Potency is on record?
**A.** Its Potency is “inactive”.

**Q.** Which Potency does the source give for `COC(=O)Cc1c(C)c2ccc(O)c(CNCc3ccc(OC)c(OC)c3)c2oc1=O` here?
**A.** The Potency was “inactive”.

**Q.** Which Potency does the source give for `CC1CCN(c2ccc3c(c2)S(=O)(=O)c2cccc(C(=O)NCc4cccc(F)c4)c2C3=O)CC1` here?
**A.** Its Potency is “inactive”.

**Q.** How did the Potency turn out when `Cc1nn(-c2ccccc2)c(C)c1/C=N/NC(=O)CSc1nc2ccccc2c(=O)n1-c1ccc(Br)cc1` was run?
**A.** Its Potency is 12.6 µM (active).

**Q.** `O=[N+]([O-])c1ccc(COc2ncnc3ccccc23)cc1` was tested. Which Potency did it give?
**A.** The Potency was “inactive”.

**Q.** Which Potency does the source give for `O=C(CSc1cccc[n+]1[O-])c1cc(Cl)ccc1Cl` here?
**A.** The Potency was 3.77 µM (active).

**Q.** `NC(=O)C1(N2CCCCC2)CCN(C(=O)c2cc(COc3c(F)cccc3F)on2)CC1` was tested. Which Potency did it give?
**A.** The Potency was “inactive”.

**Q.** How did the Potency turn out when `Nc1nc(N)c2cc(CNc3ccc(Cl)c(Cl)c3)ccc2n1` was run?
**A.** The Potency was 11.2 µM (active).

**Q.** For `N#Cc1nc(-c2cccc3ccccc23)oc1NCC1CCCO1` (stereo not drawn), which Potency is on record?
**A.** The Potency was “inactive”.

**Q.** With `CC(C)(C)c1ccc(C(=O)N2CCC(=O)N(C(COCc3ccccc3)Cc3ccccc3)CC2)cc1` (stereo not drawn) as the molecule, how does the Potency read?
**A.** Its Potency is 28.2 µM (active).

**Q.** With `CC(NCc1cccc(OCc2ccccc2)c1)C(O)c1ccccc1` (stereo not drawn) as the molecule, how does the Potency read?
**A.** Its Potency is 25.1 µM (active).

**Q.** For `CN(/N=C/c1ccc2c(c1)OCO2)c1nc(N2CCOCC2)nc(N2CCOCC2)n1`, which Potency is on record?
**A.** The Potency was “inactive”.

**Q.** `O=[N+]([O-])c1ccccc1S(=O)(=O)N1CCN(Cc2ccccc2)CC1` was tested. Which Potency did it give?
**A.** Its Potency is “inactive”.

**Q.** For `CN1C(=S)N(c2cccnc2)C(=O)/C1=C\c1ccc(N(C)C)cc1`, which Potency is on record?
**A.** The Potency was 20 µM (active).

**Q.** With `CC(=O)c1sc2nsc(SCCN3CCOCC3)c2c1N` as the molecule, how does the Potency read?
**A.** Its Potency is “inactive”.

**Q.** For `Cc1ccc(-c2ccc(CN3C(CC(C)C)C(=O)N(Cc4cn(CCC5OCCCO5)nn4)CCS3(=O)=O)cc2)cc1` (stereo not drawn), which Potency is on record?
**A.** Its Potency is 20 µM (active).

**Q.** For `N#C/C(=C/c1cccn1-c1cccc(C(=O)O)c1)c1ccc(F)cc1`, which Potency is on record?
**A.** Its Potency is “inactive”.

**Q.** Which Potency does the source give for `O=c1c(O)c(-c2ccc(O)c(O)c2)oc2cc(O)ccc12` here?
**A.** The Potency was “inactive”.

**Q.** `CCOC(=O)c1cc2c(=O)n3cccc(C)c3nc2n(Cc2ccco2)/c1=N/C(=O)c1ccccc1` was tested. Which Potency did it give?
**A.** Its Potency is “inactive”.

**Q.** How did the Potency turn out when `Cc1ccc(C)c(Sc2ccc(S(=O)(=O)Nc3ccc(C(=O)O)cc3)cc2)c1` was run?
**A.** The Potency was “inactive”.

**Q.** `CCOC(=O)CN1N=C(c2ccc(Cl)cc2)CCC1=O` was tested. Which Potency did it give?
**A.** The Potency was “inactive”.

**Q.** For `CCn1cc2nc(SCc3cccc(OC)c3)n(Cc3ccc(Cl)cc3)c(=O)c2n1`, which Potency is on record?
**A.** The Potency was “inactive”.

**Q.** With `CCOc1ccccc1N(C(C)=O)S(=O)(=O)c1ccc(Cl)cc1` as the molecule, how does the Potency read?
**A.** Its Potency is “inactive”.

**Q.** `CC(=O)c1sc(NC(=O)CN2C(=O)C3CCCCC3C2=O)nc1-c1ccccc1` (stereo not drawn) was tested. Which Potency did it give?
**A.** Its Potency is “inactive”.

**Q.** For `Cc1ccc(Nc2c(-c3ccsc3)nc3cccc(C)n23)cc1`, which Potency is on record?
**A.** The Potency was 25.1 µM (active).

**Q.** `CC(C)C(OC(=O)c1ccccc1)c1nccc2ccccc12` (stereo not drawn) was tested. Which Potency did it give?
**A.** Its Potency is “inactive”.

**Q.** `CCCCCC(=O)NC(=S)Nc1ccc(Cl)cn1` was tested. Which Potency did it give?
**A.** The Potency was “inactive”.

**Q.** How did the Potency turn out when `CSc1ccc(CN(C)Cc2nc(O)c3ccccc3n2)cc1` was run?
**A.** Its Potency is “inactive”.

**Q.** For `O=C(C=Cc1ccccc1)CC(c1ccccc1)N1CCOCC1` (stereo not drawn), which Potency is on record?
**A.** Its Potency is 28.2 µM (active).

**Q.** For `COc1ccc2nc(N3CCCC(O)C3)c(C#N)cc2c1` (stereo not drawn), which Potency is on record?
**A.** Its Potency is “inactive”.

**Q.** With `CCc1ccc2nc3nc(C)cc(C)c3c(N)c2c1` as the molecule, how does the Potency read?
**A.** The Potency was “inactive”.

**Q.** For `COc1ccc(OCCCC(=O)ON=C(N)c2ccccc2C)cc1`, which Potency is on record?
**A.** Its Potency is “inactive”.

**Q.** Which Potency does the source give for `Cc1cc(C(=O)CN2C(=O)c3cccc(N)c3C2=O)c(C)n1Cc1cccs1` here?
**A.** The Potency was “inactive”.

**Q.** Which Potency does the source give for `Cc1ccc(C2=NN=C(c3ccccc3)c3ncccc3N2)cc1` here?
**A.** Its Potency is “inactive”.

**Q.** With `O=S(=O)(O)c1ccc(SCc2ccccc2)nc1` as the molecule, how does the Potency read?
**A.** Its Potency is “inactive”.

**Q.** For `CCn1c(SCC(=O)Nc2cc(C)on2)nc2sc3c(c2c1=O)CCCC3`, which Potency is on record?
**A.** The Potency was 10 µM (active).

**Q.** How did the Potency turn out when `CCC(=O)NCCCNc1nc2c(C)cccc2cc1C#N` was run?
**A.** The Potency was “inactive”.

**Q.** For `O=C(c1ccc(Cl)cc1)C(CN1CCCC1)c1ccccc1` (stereo not drawn), which Potency is on record?
**A.** Its Potency is 22.4 µM (active).

**Q.** How did the Potency turn out when `CCN(CC)c1ccc2cc(-c3nnc(-c4ccncc4)o3)c(=O)oc2c1` was run?
**A.** Its Potency is “inactive”.

**Q.** With `CC(C)(C)OC(=O)NCCc1nnc(S(=O)(=O)Cc2ccc(Cl)cc2Cl)o1` as the molecule, how does the Potency read?
**A.** Its Potency is 17.8 µM (active).

**Q.** How did the Potency turn out when `Cc1ccccc1NCC(=O)Nc1cc(S(=O)(=O)N2CCCCC2)ccc1C` was run?
**A.** Its Potency is “inactive”.

**Q.** How did the Potency turn out when `COc1ccccc1NS(=O)(=O)c1cccc(NC(=O)Nc2cccc(Cl)c2)c1` was run?
**A.** Its Potency is 44.7 µM (active).

**Q.** `N=c1c(S(=O)(=O)c2ccc(Cl)cc2)cc2c(=O)n3ccccc3nc2n1Cc1ccco1` was tested. Which Potency did it give?
**A.** The Potency was “inactive”.

**Q.** With `O=C(Cn1cc(/C=C\[N+](=O)[O-])c2ccccc21)Nc1ccccc1` as the molecule, how does the Potency read?
**A.** The Potency was 35.5 µM (active).

**Q.** For `COc1ccc(CN(C)CC(=O)Nc2ccc(SC(F)F)cc2)cc1OC`, which Potency is on record?
**A.** Its Potency is “inactive”.

**Q.** `Cc1cc(C(=O)N/N=C/c2cc(Br)cc(Br)c2OC(=O)c2cccc(F)c2)[nH]n1` was tested. Which Potency did it give?
**A.** Its Potency is “inactive”.

**Q.** For `CCC(=O)Oc1ccc2c(C)c(Cl)c(=O)oc2c1`, which Potency is on record?
**A.** Its Potency is “inactive”.

**Q.** With `CC(CCCC(C)(C)O)NC(=O)c1ccc(OC2CCN(C(=O)C3CC3)CC2)cc1` (stereo not drawn) as the molecule, how does the Potency read?
**A.** Its Potency is “inactive”.

**Q.** `Cc1ccc(S(=O)(=O)N2CC3(O)CN(C(=O)OC(C)C)N(C(=O)OC(C)C)CC3(OC(=O)NCc3ccccc3)C2)cc1` (stereo not drawn) was tested. Which Potency did it give?
**A.** The Potency was 22.4 µM (active).

**Q.** How did the Potency turn out when `O=c1cc(C(Cl)(Cl)Cl)oc2c1ccc1ccccc12` was run?
**A.** Its Potency is 35.5 µM (active).

**Q.** For `N#Cc1c(-c2ccccc2)c(C#N)c2nc3ccccc3n2c1N`, which Potency is on record?
**A.** Its Potency is “inactive”.

**Q.** With `CC(C)(C)NC(=O)C(c1ccncc1)N(C(=O)C1CSC(=O)C1)c1ccccc1` (stereo not drawn) as the molecule, how does the Potency read?
**A.** Its Potency is “inactive”.

**Q.** Which Potency does the source give for `Cc1ccc(-c2nc(NCc3ccco3)n(S(C)(=O)=O)n2)cc1` here?
**A.** Its Potency is “inactive”.

**Q.** For `O=C(N/N=C\c1c(O)ccc2ccccc12)c1cncc(Br)c1`, which Potency is on record?
**A.** Its Potency is “inactive”.

**Q.** With `Cc1nn(-c2ccccc2)c(C)c1C(=O)OCC(=O)Nc1ccccc1Cl` as the molecule, how does the Potency read?
**A.** The Potency was “inactive”.
